Experimental data taken from PubChem BioAssay (NCATS).
Results filed as inconclusive are left out. Unmarked numbers belong to inactive results. Active and inactive are the calls of the source. Calls follow the shape of the dose curve; as a rule, active = well fitted inhibition curve with a large enough effect; inconclusive = small, poorly fitted or top-dose-only effect; inactive = flat fitted curve, though single readings scatter.

Each compound was assayed on NIH3T3 (assay: Cytotoxic Profiling of Annotated Libraries Using Quantitative High-Throughput Screening (AID 1296008; also: nearly all actives have a fitted effect of over 60% in size)). Conditions: Five cell lines viability, CellTiter-Glo ATP luminescence, 48-72 h; max response: stronger effect = lower value.
Summary of the method: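 Cytotoxicity was measured as CellTiter-Glo ATP luminescence, read after 10 min at room temperature. Compound treatment of the cells lasted 48 or 72 hr at 37 degrees Celsius in a qHTS format.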
% is scaled to controls: 0 for no effect and ±100 for the full control effect; potency is read from the fitted curve at half-maximal effect.

`COc1cc(Br)c(Nc2nc(-c3c(C)nc4ncccn34)cs2)c(Br)c1` was tested. Which Potency did it give?
The Potency was 1.46 µM (active).

With `CC(=O)OC12COC1CC(O)C1(C)C(=O)C(O)C3=C(C)C(OC(=O)C(O)C(NC(=O)OC(C)(C)C)c4ccccc4)CC(O)(C(OC(=O)c4ccccc4)C21)C3(C)C` (centres undefined) as the compound, how does the Potency read?
Its Potency is 0.0164 µM (active).

With `Nc1nc2c(ncn2[C@@H]2O[C@H](CO)[C@@H](O)[C@H]2O)c(=O)[nH]1` as the compound, how does the outcome read?
The outcome was “inactive”.

Which Potency does the source give for `C[C@@H]1C[C@H]2O[C@@H]2/C=C\C=C\C(=O)Cc2c(Cl)c(O)cc(O)c2C(=O)O1` here?
Its Potency is 1.74 µM (active).

`N[C@@]1(C(=O)O)CC[C@H]2[C@H](C(=O)O)[C@H]21` was tested. Which max response did it give?
Its max response is 4.48%.

With `O=C1OCc2cc3cccc(O[C@@H]4O[C@H](CO)[C@@H](O)[C@H](O)[C@H]4O)c3c(O)c21` as the compound, how does the max response read?
The max response was 0.153%.

`CCCC1(c2ccccc2)NC(=O)N(CC(=O)N(C)Cc2c(F)cccc2Cl)C1=O` (centres undefined) was tested. Which max response did it give?
Its max response is -2.22%.

For `CC/C=C\C/C=C\C/C=C\CCCCCCCC(=O)OCC(O)COC1OC(CO)C(O)C(O)C1O` (centres undefined), which max response is on record?
Its max response is -3.16%.

With `CCCCc1nc2cc(/C=C/C(=O)NO)ccc2n1CCN(CC)CC` as the compound, how does the Potency read?
The Potency was 5.17 µM (active).

With `COc1ccc(Cl)c(Nc2nc3ccccc3nc2NS(=O)(=O)c2cccc(NC(=O)C(C)(C)N)c2)c1` as the compound, how does the max response read?
Its max response is -15.2%.

`Cc1cc(-c2cc(O)ccc2Cl)cc2nnc(Nc3ccc(OCCN4CCCC4)cc3)nc12` was tested. Which Potency did it give?
The Potency was 11.6 µM (active).

With `C[S+](CC[C@H](N)C(=O)[O-])C[C@H]1O[C@@H](n2cnc3c(N)ncnc32)[C@H](O)[C@@H]1O` (some centres undefined) as the compound, how does the max response read?
Its max response is -4.29%.

Which max response does the source give for `COC(=O)C[C@H]1C(C)(C)[C@H](OC(=O)C(C)C)[C@@]2(O)C(=O)[C@]1(C)C1CC[C@]3(C)C(CC(=O)O[C@H]3c3ccoc3)[C@]13O[C@@H]32` (some centres undefined) here?
Its max response is 3.21%.

With `c1cc(OCCCN2CCCCC2)ccc1CN1CCCCC1` as the compound, how does the outcome read?
The outcome was “inactive”.

For `Cc1[nH]nc(C(F)(F)F)c1Cc1sc2c(c1C(=O)N1C[C@](C)(O)CO1)c(=O)n(C)c(=O)n2C(C)C`, which Potency is on record?
The Potency was 13 µM (active).

`Cc1[nH]c2ccccc2c1CCNC(=O)c1ccccc1F` was tested. Which max response did it give?
Its max response is 2.05%.

For `CC(C)/C=C1\NC(=O)C(C(C)C)n2c1nc1c(c2=O)C=CC=CO1` (centres undefined), which outcome is on record?
The outcome was “inactive”.

How did the outcome turn out when `CC1(C)CC[C@]2(C(=O)O[C@@H]3O[C@H](CO)[C@@H](O)[C@H](O)[C@H]3O)CC[C@]3(C)C(=CCC4[C@@]5(C)CC[C@H](O[C@@H]6O[C@H](C(=O)O)[C@@H](O)[C@H](O[C@@H]7O[C@H](CO)[C@H](O)[C@H](O)[C@H]7O)[C@H]6O)C(C)(C)C5CC[C@]43C)C2C1` (some centres undefined) was run?
Its outcome is “inactive”.

With `COc1cc2c(cc1OC)N1C(=O)C[C@]34C=CCN5CC[C@@H]2[C@@H](CC3)[C@]514` as the compound, how does the max response read?
The max response was -2.04%.

With `CC(=O)O[C@H]1C[C@@]2(C)[C@@H](CC[C@H]3[C@@]4(C)C=CC(=O)[C@@H](C)[C@@H]4[C@H](O)C(=O)[C@@]32C)/C1=C(/CCC=C(C)C)C(=O)O` as the compound, how does the max response read?
The max response was -3.01%.

Which max response does the source give for `C[C@H](Oc1ccc(S(C)(=O)=O)cc1C(=O)N1CCN(c2ncc(C(F)(F)F)cc2F)CC1)C(F)(F)F` here?
Its max response is -19.7%.

`C/C(=C\CCC(C)CCO)C(=O)O[C@@H]1[C@@H](O)[C@H](OC2OC=C(C(=O)O)C3CCC(C)(O)C23)O[C@H](CO)[C@H]1O` (some centres undefined) was tested. Which max response did it give?
Its max response is -17.6%.

Which max response does the source give for `CC(=O)c1ccc(O[C@@H]2O[C@H](CO)[C@@H](O)[C@H](O)[C@H]2O)cc1` here?
Its max response is -22.7%.

With `CC1OC(O[C@H]2CC[C@@]3(C)C(CC[C@]4(C)C3CC=C3C5CC(C)(C)CC[C@]5(C(=O)OC5OC(CO)C(OC6OC(COC7OCC(O)C(O)C7O)C(O)C(O)C6O)C(O)C5O)CC[C@]34C)C2(C)C)C(O)C(O)C1OC1OCC(OC2OCC(O)C(O)C2O)C(O)C1O` (some centres undefined) as the compound, how does the max response read?
The max response was -4.7%.

With `CC(=O)O[C@@H]1C[C@H](O)[C@@]23CO[C@H](O)[C@]1(C)C2C[C@@H](O)[C@]1(C)C3C(=O)[C@H](OC(C)=O)[C@@]2(C)[C@H](c3ccoc3)C[C@H]3O[C@]321` (some centres undefined) as the compound, how does the Potency read?
Its Potency is 0.432 µM (active).

`CCC(C)C(=O)O[C@H]1CCC=C2C=C[C@H](C)[C@H](CC[C@@H](O)C[C@@H](O)CC(=O)O)[C@H]21` (some centres undefined) was tested. Which max response did it give?
Its max response is -16.9%.

For `CC(C)C[C@H](CC(=O)NO)C(=O)N[C@@H](Cc1ccc2ccccc2c1)C(=O)N[C@@H](C)C(=O)NCCN`, which max response is on record?
Its max response is -2.62%.

With `CCNC(=O)Nc1ccc(-c2nc3c(c(N4CCOC[C@@H]4C)n2)CCN(c2ncccn2)C3)cc1` as the compound, how does the Potency read?
Its Potency is 1.03 µM (active).

`CS(=O)(=O)c1ccc([C@H](CC2CCCC2)C(=O)Nc2nccs2)cc1` was tested. Which max response did it give?
The max response was -48.7%.

Which max response does the source give for `CNC(=S)NS(=O)(=O)c1cc(CCNC(=O)c2cc(Cl)ccc2OC)ccc1OC` here?
The max response was -5.29%.

For `CC(C)=CCC[C@](C)(O[C@@H]1O[C@H](CO)[C@@H](O)[C@H](O)[C@H]1O)[C@H]1CC[C@]2(C)[C@@H]1[C@H](O)CC1[C@@]3(C)CC[C@H](O)C(C)(C)C3[C@@H](O[C@@H]3O[C@H](CO)[C@@H](O)[C@H](O)[C@H]3O[C@@H]3OC[C@@H](O)[C@H](O)[C@H]3O)C[C@]12C` (some centres undefined), which max response is on record?
Its max response is -2.19%.

For `OC[C@H]1O[C@@H](Oc2cc(O)c3c(c2)O[C@@H](c2ccc(O)cc2)[C@H](O)C3)[C@H](O)[C@@H](O)[C@@H]1O`, which outcome is on record?
The outcome was “inactive”.

For `COc1c2ccoc2cc2oc(CO[C@@H]3O[C@H](CO)[C@@H](O)[C@H](O)[C@H]3O)cc(=O)c12`, which max response is on record?
Its max response is -8.92%.

How did the max response turn out when `C[C@H](NC(=O)CCc1nc2ccccc2c(=O)[nH]1)c1ccccc1` was run?
Its max response is -5.46%.

With `COc1cc(C2c3cc4c(c(O)c3CC(CO)C2C(=O)O)OCO4)cc(OC)c1O` (centres undefined) as the compound, how does the Potency read?
Its Potency is 2.82 µM (active).

How did the max response turn out when `CC(C)Oc1ccc(C(=O)NC(CNC(=O)CN(C)C)Cc2ccc(-c3cn4cccc(C(C)O)c4n3)cc2)cc1Cl` (centres undefined) was run?
Its max response is -19.5%.

`CCN1CCN(Cc2ccc(NC(=O)Nc3ccc(Oc4cc(NC)ncn4)cc3)cc2C(F)(F)F)CC1` was tested. Which max response did it give?
Its max response is -75.2%.

Which max response does the source give for `O=C(O)c1ccc(CN2CCC(CN[C@@H]3C[C@H]3c3ccccc3)CC2)cc1` here?
Its max response is -26%.

`COC(=O)N(C)c1c(N)nc(-c2nn(Cc3ccccc3F)c3ncccc23)nc1N` was tested. Which max response did it give?
The max response was 0.88%.
